From PubChem BioAssay (EPA / NIEHS)
Inconclusive results are not listed. Activity calls are given as the source filed them. The calls were made as follows, unless noted: active = hit-call score of the fitted dose curve at least 0.9, where 1 is the maximum; inactive = score below 0.9.

Key:
[1] = target: Hepatocyte nuclear factor 4-alpha (Homo sapiens) (UniProt P41235); experiment: ATG_HNF4a_TRANS: Attagene TRANS-FACTORIAL HepG2 Assay for human Hepatocyte Nuclear Factor 4 alpha (HNF4a) (AID 2282982; active = hit-call score of the fitted dose curve at least 0.9, where 1 is the maximum); conditions: HepG2 HNF4a transactivation reporter, mRNA readout
Outline: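 Transient MRTU transfection of HepG2, 24 h dosing. Readout: reporter mRNA via RT-PCR + capillary electrophoresis, fluorescence; activity fit upward relative to DMSO control.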

[2] = target: Nuclear receptor subfamily 4 group A member 2 (Homo sapiens) (UniProt P43354); experiment: ATG_NURR1_TRANS: Attagene TRANS-FACTORIAL HepG2 Assay for human Nuclear Receptor Related Protein 1 (NURR1) (AID 2282985; active = hit-call score of the fitted dose curve at least 0.9, where 1 is the maximum); conditions: HepG2 Attagene TRANS reporter, mRNA readout
Outline: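 Read-out: reporter mRNA induction by RT-PCR plus capillary electrophoresis with fluorescence detection, after 24 h dosing of transfected HepG2 cells. Exogenous NR-Gal4 chimera activity drives GAL4-UAS reporter; activity fitted upward versus DMSO.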

[3] = target: Transcriptional activator Myb (Homo sapiens) (UniProt P10242); experiment: ATG_Myb_CIS: Attagene CIS-FACTORIAL HepG2 Assay for human Myeloblastosis (Myb) Proto-Oncogene Transcription Factor (AID 2282986); conditions: HepG2 Attagene CIS-FACTORIAL Myb reporter transcription; actives raise or lower the signal
Outline: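 Endogenous transcription factor activity at a Myb-responsive cis element is reported in human liver HepG2 cells after 24 h chemical treatment. Reporter mRNA is detected by RT-PCR and capillary electrophoresis fluorescence, with DMSO as baseline.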

[4] = target: Nuclear respiratory factor 1 (Homo sapiens) (UniProt Q16656); experiment: ATG_NRF1_CIS: Attagene CIS-FACTORIAL HepG2 Assay for human Nuclear Respiratory Factor 1 (NRF1) Orphan Gene (AID 2282987); conditions: HepG2 NRF1 cis-element reporter, Attagene multiplex; actives raise or lower the signal
Outline: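 Human hepatoma HepG2 cells carrying transfected promoter-regulated reporter units were incubated with test chemicals for 24 h. Reporter transcripts were measured by RT-PCR plus capillary electrophoresis, and endpoints derived by bidirectional fitting with DMSO as baseline.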

[5] = ATG_NFI_CIS: Attagene CIS-FACTORIAL HepG2 Assay for human Nuclear Factor I (NFI) (AID 2282989); conditions: HepG2 cis-regulatory reporter, NFI response element transcription; actives raise or lower the signal
Outline: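 Reporter transcripts were measured by RT-PCR with fluorescent primer extension and capillary electrophoresis 24 h post-treatment. HepG2 cells carried transiently transfected cis-regulated reporter constructs reporting endogenous factor activity; gain or loss fitted against DMSO baseline.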

[6] = target: Myc proto-oncogene protein (Homo sapiens) (UniProt P01106); experiment: ATG_Myc_CIS: Attagene CIS-FACTORIAL HepG2 Assay for human Myelocytomatosis (Myc) Proto-Oncogene Transcription Factor (AID 2282990); conditions: HepG2, Attagene cis-reporter transcription factor activity; actives raise or lower the signal
Outline: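 Transiently transfected HepG2 cells bearing cis-promoter reporter units for endogenous transcription factors; 24 h exposure. Reporter mRNA measured by RT-PCR, 6-FAM primer extension, HpaI cut and capillary electrophoresis; bidirectional fit relative to DMSO.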

[7] = ATG_NRF2_ARE_CIS: Attagene CIS-FACTORIAL HepG2 Assay for human Nuclear Factor Erythroid 2 Related Factor 2 (NFR2) response to Antioxidant Response Elements (ARE) (AID 2282992); conditions: HepG2 Attagene ARE/NRF2 reporter, transcription factor activity; actives raise or lower the signal
Outline: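 Readout: reporter mRNA quantified by RT-PCR plus FAM-labelled primer extension, HpaI digestion and capillary electrophoresis, 24 h after dosing transfected HepG2 cells. Gain or loss of signal is fitted bidirectionally against DMSO baseline.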

[8] = ATG_Oct_MLP_CIS: Attagene CIS-FACTORIAL HepG2 Assay for human Octamer-Binding Transcription Factor (Oct) (AID 2282993); conditions: HepG2 Attagene cis-factorial Oct reporter, mRNA; actives raise or lower the signal
Outline: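 Readout is reporter transcript level from RT-PCR with fluorescent primer extension and capillary electrophoresis, fitted in both directions against DMSO. Transfected HepG2 reporter units report endogenous factor activity after 24 h dosing.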

[9] = target: Cellular tumor antigen p53 (Homo sapiens) (UniProt P04637); experiment: ATG_p53_CIS: Attagene CIS-FACTORIAL HepG2 Assay for human p53 Transcription Factor (AID 2282994); conditions: HepG2 p53 cis-element reporter, Attagene mRNA; actives raise or lower the signal
Outline: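 Read-out: reporter mRNA by RT-PCR plus capillary electrophoresis with fluorescence detection. Human HepG2 liver cells carried transfected multi-reporter cis-element constructs, dosed 24 h. Gain or loss of signal fitted bidirectionally against DMSO control.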

[10] = BSK_3C_TissueFactor: BioMAP Diversity Plus: 3C Assay for Tissue Factor Biomarker Activity (AID 2282997); conditions: BioMAP 3C HUVEC, tissue factor biomarker readout; actives raise or lower the signal
Outline: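 Readout: Tissue Factor ELISA. Cells: human primary umbilical vein endothelium. Time: 24 h after dosing. Analysis: bidirectional fit, DMSO baseline.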

[11] = BSK_3C_uPAR: BioMAP Diversity Plus: 3C Assay for Urokinase-type plasminogen activator receptor (uPAR) Biomarker Activity (AID 2282998); conditions: BioMAP 3C HUVEC, uPAR biomarker ELISA; actives raise or lower the signal
Outline: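 Cell-surface uPAR on HUVEC (3C system) read by ELISA at 24 h post-treatment, with DMSO as baseline and fitting in both directions. Parallel cultures stained with SRB to flag overt cytotoxicity.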

[12] = BSK_3C_VCAM1: BioMAP Diversity Plus: 3C Assay for Vascular cell adhesion molecule 1 (VCAM1) Biomarker Activity (AID 2282999); conditions: BioMAP 3C HUVEC, VCAM1 ELISA, cytokine-stimulated; actives raise or lower the signal
Outline: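 HUVEC primary cells, 24 h compound exposure; VCAM-1 by ELISA; gain/loss of signal fitted bidirectionally vs DMSO baseline.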

[13] = ATG_NF_kB_CIS: Attagene CIS-FACTORIAL HepG2 Assay for human Nuclear Factor Kappa B (NF-kB) (AID 2282991); conditions: HepG2 Attagene cis-factorial NF-kB reporter mRNA; actives raise or lower the signal
Outline: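 Multiplexed cis-reporter assay in transiently transfected HepG2. 24 h treatment; RNA isolated, RT-PCR, labelled fragments resolved by CE. DMSO baseline.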

[14] = ATG_M_06_TRANS: Attagene TRANS-FACTORIAL HepG2 Assay for M06 Transcription Factor (Internal Marker) (AID 2282983; active = hit-call score of the fitted dose curve at least 0.9, where 1 is the maximum); conditions: HepG2 Attagene TRANS M06 internal marker reporter
Outline: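 In this multiplexed HepG2 system, compounds are incubated 24 h with cells carrying GAL4-UAS reporter units. Reporter RNA is amplified and resolved by capillary electrophoresis, and induction is scored against DMSO.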

Measured: AC50

Hepatocyte nuclear factor 4-alpha (Homo sapiens), sequence (P41235 whole entry, looked up): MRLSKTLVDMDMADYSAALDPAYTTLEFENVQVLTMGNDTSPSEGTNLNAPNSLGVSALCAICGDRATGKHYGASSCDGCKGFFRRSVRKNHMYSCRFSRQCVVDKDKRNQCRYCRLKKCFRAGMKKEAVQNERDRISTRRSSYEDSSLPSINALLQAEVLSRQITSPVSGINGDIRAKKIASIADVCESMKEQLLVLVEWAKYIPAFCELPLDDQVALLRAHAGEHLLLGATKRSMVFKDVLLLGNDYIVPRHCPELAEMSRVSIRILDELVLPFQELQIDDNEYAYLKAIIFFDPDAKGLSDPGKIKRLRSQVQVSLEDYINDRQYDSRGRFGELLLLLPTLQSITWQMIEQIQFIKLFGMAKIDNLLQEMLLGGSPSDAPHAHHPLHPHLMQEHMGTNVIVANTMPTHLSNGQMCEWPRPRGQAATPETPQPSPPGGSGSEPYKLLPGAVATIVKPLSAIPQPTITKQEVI
Cellular tumor antigen p53 (Homo sapiens), sequence (P04637 whole entry, looked up): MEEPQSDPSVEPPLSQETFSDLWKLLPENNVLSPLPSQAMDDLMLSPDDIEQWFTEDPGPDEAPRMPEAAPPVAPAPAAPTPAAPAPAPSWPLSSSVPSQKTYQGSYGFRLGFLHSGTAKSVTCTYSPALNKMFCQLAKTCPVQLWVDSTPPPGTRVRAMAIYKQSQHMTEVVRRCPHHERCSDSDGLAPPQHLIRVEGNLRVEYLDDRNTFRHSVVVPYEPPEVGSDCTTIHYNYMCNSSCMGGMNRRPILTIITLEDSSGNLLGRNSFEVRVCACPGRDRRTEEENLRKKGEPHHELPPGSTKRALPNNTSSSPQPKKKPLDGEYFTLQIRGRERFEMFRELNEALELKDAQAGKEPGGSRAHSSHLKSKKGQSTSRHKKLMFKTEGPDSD
Nuclear respiratory factor 1 (Homo sapiens), sequence (Q16656 whole entry, looked up): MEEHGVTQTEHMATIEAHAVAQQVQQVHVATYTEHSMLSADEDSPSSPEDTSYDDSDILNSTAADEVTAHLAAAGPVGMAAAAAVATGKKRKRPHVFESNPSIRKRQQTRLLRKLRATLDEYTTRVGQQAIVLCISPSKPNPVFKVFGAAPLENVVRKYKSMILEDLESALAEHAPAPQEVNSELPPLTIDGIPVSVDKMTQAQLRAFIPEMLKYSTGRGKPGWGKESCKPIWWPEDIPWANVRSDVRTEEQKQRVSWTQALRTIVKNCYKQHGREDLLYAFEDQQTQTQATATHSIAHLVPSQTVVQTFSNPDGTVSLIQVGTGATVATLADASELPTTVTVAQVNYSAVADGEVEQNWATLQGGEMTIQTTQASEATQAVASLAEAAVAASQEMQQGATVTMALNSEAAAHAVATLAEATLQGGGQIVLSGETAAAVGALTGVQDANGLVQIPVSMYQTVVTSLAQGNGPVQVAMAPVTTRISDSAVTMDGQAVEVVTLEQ
Myc proto-oncogene protein (Homo sapiens), sequence (P01106 whole entry, looked up): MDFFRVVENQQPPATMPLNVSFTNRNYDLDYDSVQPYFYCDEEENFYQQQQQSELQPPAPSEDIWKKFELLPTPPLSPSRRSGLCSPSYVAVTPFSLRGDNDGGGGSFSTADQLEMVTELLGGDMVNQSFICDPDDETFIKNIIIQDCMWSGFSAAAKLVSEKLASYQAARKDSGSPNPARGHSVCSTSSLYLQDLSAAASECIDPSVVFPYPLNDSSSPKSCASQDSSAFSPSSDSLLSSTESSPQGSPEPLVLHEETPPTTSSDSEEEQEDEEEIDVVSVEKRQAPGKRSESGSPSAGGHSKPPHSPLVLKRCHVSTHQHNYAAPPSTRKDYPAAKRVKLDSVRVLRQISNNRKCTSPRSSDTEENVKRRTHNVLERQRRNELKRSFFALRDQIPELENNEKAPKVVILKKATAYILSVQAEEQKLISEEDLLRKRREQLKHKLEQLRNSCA
Transcriptional activator Myb (Homo sapiens), sequence (P10242 whole entry, looked up): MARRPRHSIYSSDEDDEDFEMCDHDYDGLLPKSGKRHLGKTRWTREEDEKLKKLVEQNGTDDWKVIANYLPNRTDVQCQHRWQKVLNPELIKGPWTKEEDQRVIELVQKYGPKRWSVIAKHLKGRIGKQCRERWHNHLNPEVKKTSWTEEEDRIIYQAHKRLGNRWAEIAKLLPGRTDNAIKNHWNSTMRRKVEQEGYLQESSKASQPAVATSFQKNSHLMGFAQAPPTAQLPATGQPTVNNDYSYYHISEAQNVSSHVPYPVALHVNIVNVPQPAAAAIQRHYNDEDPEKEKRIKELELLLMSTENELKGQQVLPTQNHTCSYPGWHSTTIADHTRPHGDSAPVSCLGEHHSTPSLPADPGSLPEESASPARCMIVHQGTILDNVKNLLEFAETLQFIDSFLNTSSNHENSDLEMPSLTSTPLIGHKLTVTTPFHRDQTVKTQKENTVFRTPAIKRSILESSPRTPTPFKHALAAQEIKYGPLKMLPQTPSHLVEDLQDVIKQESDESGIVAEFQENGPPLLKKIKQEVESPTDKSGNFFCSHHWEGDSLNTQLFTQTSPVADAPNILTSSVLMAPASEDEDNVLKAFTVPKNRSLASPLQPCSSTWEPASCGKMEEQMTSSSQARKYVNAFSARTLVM
Nuclear receptor subfamily 4 group A member 2 (Homo sapiens), sequence (P43354 whole entry, looked up, the tested form may be a part): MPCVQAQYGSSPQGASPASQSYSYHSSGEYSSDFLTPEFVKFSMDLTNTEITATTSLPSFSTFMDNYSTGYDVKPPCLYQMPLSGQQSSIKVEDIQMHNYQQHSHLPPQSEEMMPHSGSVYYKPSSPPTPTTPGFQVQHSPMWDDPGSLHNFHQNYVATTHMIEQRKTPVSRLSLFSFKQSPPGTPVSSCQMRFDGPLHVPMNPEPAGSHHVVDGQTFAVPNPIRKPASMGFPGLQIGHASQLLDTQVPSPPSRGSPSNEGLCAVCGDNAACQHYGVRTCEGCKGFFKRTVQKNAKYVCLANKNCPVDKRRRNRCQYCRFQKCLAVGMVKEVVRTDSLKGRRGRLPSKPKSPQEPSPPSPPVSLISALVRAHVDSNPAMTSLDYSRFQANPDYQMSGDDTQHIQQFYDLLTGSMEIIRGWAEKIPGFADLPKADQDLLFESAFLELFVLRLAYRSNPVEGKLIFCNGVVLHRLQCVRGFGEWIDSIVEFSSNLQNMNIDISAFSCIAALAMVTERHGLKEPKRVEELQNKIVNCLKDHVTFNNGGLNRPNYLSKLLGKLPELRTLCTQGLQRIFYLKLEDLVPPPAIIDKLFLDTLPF

C=C(C)C(=O)OCCN(C)C
not listed: [10] | [11] | [12] | [13] | [14]
inactive: all other assays above

C=C(C)C(=O)OCCC(F)(F)C(F)(F)C(F)(F)C(F)(F)C(F)(F)C(F)(F)C(F)(F)C(F)(F)F
inactive: [10] | [11] | [12]

CCCc1ccc(N)cc1
inactive: [3] | [4] | [5] | [6] | [13] | [7] | [8]

C=C(F)C(=O)OC(C(F)(F)F)C(F)(F)F
inactive: [10] | [11] | [12]

CC(=O)CC(C)(C)C1CCCCC1
not listed: [2] | [10] | [11] | [12] | [14]
inactive: all other assays above

COc1ccccc1NC(=O)CC(C)=O
not listed: [14]
inactive: all other assays above

CCCCC/C=C\C=C\C(=O)OCC
active: [3] 103 µM | [4] 50.4 µM | [9] 156 µM
inactive: [1] | [14] | [7] | [8]
